# About 83,000 compounds went through this panel and 20% of them were active in at least one assay; those are over-represented in the sample as a whole.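 Interpretation: 100, growth as untreated; towards 0, rising growth inhibition; 0, no net growth; 0 to -100, cell death. Compounds scoring below 10 were considered active.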 Unmarked numbers belong to inactive results. The source made the active and inactive calls.
# Legend:
# Experiment in all cases: NCI-60 one-dose screen, 48 h (100 = growth as untreated, 0 = no growth, -100 = all killed)
# [1] = test system: NCI-H23 lung; details: 10 µM unless noted
# [2] = test system: NCI-H226 lung; details: 10 µM unless noted
# [3] = test system: NCI-H322M lung; details: 10 µM unless noted
# [4] = test system: HOP-62 NSCLC; details: 10 µM unless noted
# [5] = test system: NCI-H460 lung; details: 10 µM unless noted
# [6] = test system: HOP-92 NSCLC; details: 10 µM unless noted
# [7] = test system: NCI-H522 lung; details: 10 µM unless noted
# [8] = test system: A549/ATCC NSCLC; details: 10 µM unless noted
# [9] = test system: 786-0 renal; details: 10 µM unless noted
# [10] = test system: COLO 205 colon; details: 10 µM unless noted
# [11] = test system: DU-145 prostate; details: 10 µM unless noted
# [12] = test system: K-562 leukemia; details: 10 µM unless noted
# [13] = test system: MALME-3M melanoma; details: 10 µM unless noted
# [14] = test system: MDA-MB-231 breast; details: 10 µM unless noted
# [15] = test system: SF-268 CNS; details: 10 µM unless noted
# [16] = test system: SF-295 CNS; details: 10 µM unless noted
# [17] = test system: SF-539 CNS; details: 10 µM unless noted
# [18] = test system: M14 melanoma; details: 10 µM unless noted
# [19] = test system: RXF 393 renal; details: 10 µM unless noted
# [20] = test system: UACC-257 melanoma; details: 10 µM
Structure (SMILES),growth [1],growth [2],growth [3],growth [4],growth [5],growth [6],growth [7],growth [8],growth [9],growth [10],growth [11],growth [12],growth [13],growth [14],growth [15],growth [16],growth [17],growth [18],growth [19] [%],growth [20] [%]
COC(=O)c1ccc2nc(-c3cc4ccccc4n3C)n(CCCCOc3cc4c(cc3OC)C(=O)N3CCC[C@H]3C=N4)c2c1,7.22% (active),-31.8% (active),-38.1% (active),15.6%,-25.9% (active),-28.5% (active),-28.1% (active),-11.8% (active),8.78% (active),-39.4% (active),22.1%,44.6%,-80.1% (active),-14.7% (active),1.79% (active),-26.7% (active),-13.8% (active),-12.7% (active),,
COc1ccc(OC)c(NC(=O)c2cc(S(=O)(=O)N3CCc4ccccc43)ccc2OC)c1,86.7%,92.1%,109%,100%,108%,74.5%,78.6%,78.9%,89.8%,87.5%,84.9%,103%,111%,71.8%,95.9%,73.4%,82.9%,98.8%,,
NC(=O)c1c(NC(=O)c2ccc(OCC3CCCO3)cc2)sc2c1CCCC2 (configuration not stated),100%,83.8%,99.8%,108%,106%,66.9%,87.3%,35.5%,95.5%,111%,105%,134%,82.4%,96.6%,109%,93.8%,100%,108%,,
Cc1cc(C(=O)CSc2nc3ccccc3c(=O)[nH]2)c(C)n1C,97.7%,97.8%,100%,93.5%,113%,73.1%,98.9%,43.2%,91.9%,109%,102%,110%,87.5%,90.4%,110%,81.9%,90.2%,112%,,
COc1ccc(C(=O)N2CCN(C(=O)c3cc(OC)c(OC)c(OC)c3)CC2)cc1OCCCCOc1cc2c(cc1OC)C(=O)N1CCC[C@H]1C=N2,82.2%,105%,141%,105%,121%,70.9%,102%,76.8%,108%,107%,113%,116%,126%,82.4%,126%,109%,98.9%,115%,,
Clc1nc2ccccc2nc1CI,86%,68.2%,89.9%,105%,108%,90.9%,3.79% (active),117%,101%,120%,109%,21.3%,49.5%,,113%,95.8%,97.8%,55.3%,94.9,119
CCN1C(=O)N(CC)C2Nn3c(s/c(=C\c4cccc(F)c4)c3=O)=NC21 (configuration not stated),62.7%,96.1%,96.6%,68.1%,53.9%,49.1%,64.4%,72.5%,77.5%,70.7%,59.1%,26.8%,72.3%,66.5%,76.1%,61.1%,68.3%,89.6%,,
CCCCCCCCCN1C(=O)/C(=c2\sc3n(c2=O)C2C(NN=3)N(CC)C(=O)N2CC)c2ccccc21 (configuration not stated),10.1%,89.6%,77%,45.1%,46.1%,44.5%,26.8%,56%,78.4%,93.3%,69.8%,21.3%,50.7%,63.9%,50.9%,61%,8.03% (active),90.8%,,
CCN1C(=O)N(CC)C2C1NN=c1s/c(=C3\C(=O)N(C4CCCC4)c4ccccc43)c(=O)n12 (configuration not stated),20.1%,99.8%,53%,8.41% (active),-1.48% (active),28.1%,-5.34% (active),25.3%,14.1%,-29.2% (active),7.65% (active),4.67% (active),57.4%,19.7%,43.4%,-6.11% (active),-39.3% (active),2.66% (active),,
O=C1Nc2cc(Cl)ccc2Oc2cc(Oc3ccccc3)ccc21,54.8%,72.3%,76.2%,64.1%,25.1%,115%,45.1%,62.2%,74.3%,45.2%,71.5%,25.5%,87.1%,63.9%,63%,49%,64.7%,41.1%,,
CCN1C(=O)/C(=c2\sc3n(c2=O)C2C(NN=3)N(CC)C(=S)N2CC)c2ccccc21 (configuration not stated),101%,92.3%,103%,79.2%,107%,99.2%,91.9%,106%,99.5%,103%,115%,98%,93.2%,96.3%,90.2%,100%,96.3%,96.2%,,
C/C(=N\NC(=O)CC#N)c1cc2cc(Cl)ccc2o1,97.2%,94.6%,97.2%,92.8%,94.2%,-13.3% (active),84.4%,111%,105%,99.7%,103%,96.6%,102%,93.9%,102%,99.7%,82.9%,104%,,
Nc1nc(Cl)c2c(ncn2Cc2ccc(CCl)cc2)n1,94%,94.5%,94.9%,120%,93.8%,54.9%,76.1%,83.4%,103%,106%,86.5%,117%,94.6%,88.2%,91.1%,52.8%,82.5%,97.2%,,
COc1ccc(/C=C2\Oc3cc(OCCN4CCCC4)ccc3C2=O)c(OC)c1,88.5%,97.8%,101%,84.3%,93.9%,79.7%,104%,99.4%,88.2%,92.8%,90.8%,2.26% (active),102%,88.7%,95.1%,100%,87.4%,98.9%,,
COc1cc2oc(-c3cccc(NC(=O)Nc4ccc5c(c4)OCO5)c3)cc(=O)c2c(OC)c1OC,64.5%,87.6%,79.4%,63.2%,37.7%,17.2%,41.5%,61%,65.1%,75.8%,65.4%,41.9%,75.7%,61.3%,75.6%,60%,81.8%,-9.91% (active),,
C/C1=C\CCC2(C)OC2CC2CCC(C)(O)C(CC1)C2(C)C (configuration not stated),99%,107%,96.5%,101%,106%,-16.4% (active),88%,98%,98.9%,109%,96.1%,104%,93.5%,105%,103%,55.5%,88.1%,98.7%,,
COc1ccc(NC(=O)/N=c2\oc3c(OC)cccc3cc2-c2cc3ccccc3[nH]2)cc1,53.2%,67.7%,74%,22.6%,49.4%,-9.99% (active),76.3%,55.7%,10.7%,97.8%,69.3%,86.3%,57.3%,36.3%,70%,52.1%,35.3%,93.5%,,

# Source: PubChem BioAssay (NCI)
